Reference: PubChem BioAssay (Tox21)
Results filed as inconclusive are left out. Calls of active or inactive are those of the source. Unless noted, the call rests on the fitted dose curve; in most records, active means well fitted curve in the direction sought with a large enough effect in the repeat runs; inconclusive means weak or mixed curves; inactive means no such curve, though single readings can be large; an effect the other way counts as inactive or inconclusive.

Columns and labels:
[1] = target: Acetylcholinesterase (Homo sapiens) (UniProt P22303); assay: Acetylcholinesterase (AChE) small molecule antagonists: enzyme-based qHTS assay (AID 1347397; calls by dose curve; further: nearly all actives have a fitted effect of over 55% in size); settings: Potency: AChE enzyme activity inhibition
In short: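 rhAChE 50 mU/mL (dispensed) + cpd or DMSO, 30 min RT; add DTNB/acetylthiocholine cocktail, 10 min RT; colorimetric thiocholine readout. qHTS, 1536-well format.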

[2] = target: Acetylcholinesterase (Homo sapiens) (UniProt P22303); assay: Acetylcholinesterase (AChE) small molecule antagonists: fluorescence cell-based qHTS assay (AID 1347398; calls by dose curve; further: nearly all actives have a fitted effect of over 50% in size); settings: Potency: AChE activity
In short: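 Read-out is Thiolite Green fluorescence at Ex/Em = 490/520 nm, formed by reaction with thiocholine released when cellular AChE in SH-SY5Y cells hydrolyzes acetylthiocholine. Compounds were preincubated 30 min at 37 C before substrate.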

[3] = target: Acetylcholinesterase (Homo sapiens) (UniProt P22303); assay: Acetylcholinesterase (AChE) small molecule antagonists: enzyme-based qHTS assay with human liver microsomes (AID 1347399; calls by dose curve; further: nearly all actives have a fitted effect of over 60% in size); settings: Potency: qHTS inhibition
In short: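 Recombinant human AChE (50 mU/mL in the enzyme mix) and human liver microsomes (0.25 mg/mL final) were preincubated with compound and NADPH (0.25 mg/mL final) for 30 min at 37 C. Acetylthiocholine/DTNB was then added; thiocholine was read colorimetrically after 10 min at room temperature.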

[4] = target: Cytochrome P450 2D6 (Homo sapiens) (UniProt P10635); assay: Cytochrome P450 Family 2 Subfamily D Member 6 (CYP2D6) small molecule antagonists: luciferase reporter qHTS assay (AID 1671196); further: nearly all actives have a fitted effect of over 50% in size; further: potency means the concentration at half of the fitted maximal effect; on activity change, negative = inhibition: series mostly up to about 120 µM
In short: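 Luminescence (RLU), read 20 min after detection reagent, indicated CYP2D6 conversion of proluciferin to luciferin during a 1 h NADPH-dependent reaction at room temperature.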

[5] = target: Cytochrome P450 2C19 (Homo sapiens) (UniProt P33261); assay: Cytochrome P450 Family 2 Subfamily C Member 19 (CYP2C19) small molecule antagonists: luciferase reporter qHTS assay (AID 1671197); further: nearly all actives have a fitted effect of over 65% in size; further: potency means the concentration at half of the fitted maximal effect; on activity change, negative = inhibition: series mostly up to about 120 µM
In short: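 Light output is proportional to CYP2C19 activity: proluciferin substrate is converted to luciferin, then detected by a luciferin detection reagent that also stops the 1 h, 37C NADPH-driven reaction. Ketoconazole serves as positive control.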

[6] = target: Cytochrome P450 2C9 (Homo sapiens) (UniProt P11712); assay: Cytochrome P450 Family 2 Subfamily C Member 9 (CYP2C9) small molecule antagonists: luciferase reporter qHTS assay (AID 1671198); further: nearly all actives have a fitted effect of over 50% in size; further: potency means the concentration at half of the fitted maximal effect; on activity change, negative = inhibition: series mostly up to about 120 µM
In short: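 Enzyme-substrate mix preincubated with compound 10 min at room temperature; reaction started with NADPH regeneration solution, 1 h 37C. Luminescent luciferin product read after 20 min detection reagent.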

[7] = target: Cytochrome P450 1A2 (Homo sapiens) (UniProt P05177); assay: Cytochrome P450 Family 1 Subfamily A Member 2 (CYP1A2) small molecule antagonists: luciferase reporter qHTS assay (AID 1671199); further: nearly all actives have a fitted effect of over 50% in size; further: potency means the concentration at half of the fitted maximal effect; on activity change, negative = inhibition: series mostly up to about 120 µM
In short: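 CYP1A2 turnover of a luminogenic substrate was quantified after 1 h with NADPH regeneration at room temperature. Furafylline served as positive control.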

[8] = target: Voltage-gated inwardly rectifying potassium channel KCNH2 (Homo sapiens) (UniProt Q12809); assay: Human Ether-a-go-go-Related Gene (hERG) channel small molecule antagonists: fluorescence cell-based qHTS assay (AID 1671200); further: nearly all actives have a fitted effect of over 50% in size; further: potency means the concentration at half of the fitted maximal effect;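 on activity change, negative = inhibition: hERG-expressing U2OS cells given a thallium stimulus after FluxOR II dye loading; series mostly up to about 77 µM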
In short: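 Fluorescence at 540 nm emission (480 nm excitation) was recorded kinetically for 2 min at 1-second intervals once the thallium-containing stimulus reached cells previously loaded with FluxOR II dye.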

[9] = target: Cytochrome P450 3A4 (Homo sapiens) (UniProt P08684); assay: Cytochrome P450 Family 3 Subfamily A Member 4 (CYP3A4) small molecule antagonists: luciferase reporter qHTS assay (AID 1671201); further: nearly all actives have a fitted effect of over 50% in size; further: potency means the concentration at half of the fitted maximal effect; on activity change, negative = inhibition: series mostly up to about 120 µM
In short: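 qHTS, 1536-well. CYP3A4 + proluciferin substrate, cpd 10 min RT → NADPH regen 1 h RT → detection reagent 20 min → luminescence (RLU). Ketoconazole positive control.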
On the % scale 0 is the no-effect control and ±100 the full control effect.

Chain of Acetylcholinesterase (Homo sapiens) (P22303 whole entry, looked up): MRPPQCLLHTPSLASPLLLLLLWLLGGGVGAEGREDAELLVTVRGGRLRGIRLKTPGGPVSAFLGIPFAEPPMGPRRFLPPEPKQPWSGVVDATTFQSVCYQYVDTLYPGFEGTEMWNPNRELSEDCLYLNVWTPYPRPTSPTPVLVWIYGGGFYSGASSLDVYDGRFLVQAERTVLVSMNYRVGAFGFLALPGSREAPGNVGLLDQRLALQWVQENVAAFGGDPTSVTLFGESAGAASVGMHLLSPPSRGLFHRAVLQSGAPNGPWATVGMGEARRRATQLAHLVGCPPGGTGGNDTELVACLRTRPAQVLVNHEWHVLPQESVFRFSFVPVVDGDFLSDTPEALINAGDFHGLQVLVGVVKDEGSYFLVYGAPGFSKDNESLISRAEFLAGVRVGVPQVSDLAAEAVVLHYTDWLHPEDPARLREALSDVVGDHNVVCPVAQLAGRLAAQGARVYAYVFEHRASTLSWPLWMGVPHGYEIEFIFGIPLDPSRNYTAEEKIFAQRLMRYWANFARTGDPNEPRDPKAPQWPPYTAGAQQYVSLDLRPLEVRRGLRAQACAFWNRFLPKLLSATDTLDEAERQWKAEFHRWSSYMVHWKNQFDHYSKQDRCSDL
Chain of Voltage-gated inwardly rectifying potassium channel KCNH2 (Homo sapiens) (Q12809 whole entry, looked up): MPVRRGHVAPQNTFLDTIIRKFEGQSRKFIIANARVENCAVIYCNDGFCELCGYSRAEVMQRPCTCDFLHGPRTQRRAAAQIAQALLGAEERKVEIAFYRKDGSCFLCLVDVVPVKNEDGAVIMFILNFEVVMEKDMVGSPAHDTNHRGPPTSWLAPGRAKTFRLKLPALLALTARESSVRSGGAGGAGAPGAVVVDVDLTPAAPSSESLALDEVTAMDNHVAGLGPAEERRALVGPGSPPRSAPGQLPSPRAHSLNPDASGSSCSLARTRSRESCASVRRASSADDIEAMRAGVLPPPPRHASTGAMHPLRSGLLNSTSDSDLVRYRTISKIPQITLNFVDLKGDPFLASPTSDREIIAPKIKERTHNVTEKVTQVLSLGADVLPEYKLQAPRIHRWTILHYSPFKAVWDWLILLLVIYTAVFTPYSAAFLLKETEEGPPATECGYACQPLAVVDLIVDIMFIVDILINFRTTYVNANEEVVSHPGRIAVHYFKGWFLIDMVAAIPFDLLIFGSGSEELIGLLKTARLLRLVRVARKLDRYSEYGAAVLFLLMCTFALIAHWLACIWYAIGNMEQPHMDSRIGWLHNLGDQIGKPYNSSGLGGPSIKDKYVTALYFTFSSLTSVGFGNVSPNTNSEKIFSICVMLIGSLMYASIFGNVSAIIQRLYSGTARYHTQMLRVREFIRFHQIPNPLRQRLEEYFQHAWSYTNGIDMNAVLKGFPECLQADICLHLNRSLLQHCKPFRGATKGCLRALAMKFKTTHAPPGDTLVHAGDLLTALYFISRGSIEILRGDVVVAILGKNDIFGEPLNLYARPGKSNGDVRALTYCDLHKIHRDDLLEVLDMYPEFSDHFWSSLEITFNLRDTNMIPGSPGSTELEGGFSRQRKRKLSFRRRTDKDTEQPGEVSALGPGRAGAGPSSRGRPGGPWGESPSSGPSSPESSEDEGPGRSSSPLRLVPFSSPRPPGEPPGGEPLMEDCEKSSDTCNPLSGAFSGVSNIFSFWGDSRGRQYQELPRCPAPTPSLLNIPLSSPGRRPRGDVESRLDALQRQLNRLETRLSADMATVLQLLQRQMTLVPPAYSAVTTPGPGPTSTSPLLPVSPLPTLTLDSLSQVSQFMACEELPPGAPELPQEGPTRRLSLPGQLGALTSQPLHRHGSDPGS
Chain of Cytochrome P450 2C19 (Homo sapiens) (P33261 whole entry, looked up): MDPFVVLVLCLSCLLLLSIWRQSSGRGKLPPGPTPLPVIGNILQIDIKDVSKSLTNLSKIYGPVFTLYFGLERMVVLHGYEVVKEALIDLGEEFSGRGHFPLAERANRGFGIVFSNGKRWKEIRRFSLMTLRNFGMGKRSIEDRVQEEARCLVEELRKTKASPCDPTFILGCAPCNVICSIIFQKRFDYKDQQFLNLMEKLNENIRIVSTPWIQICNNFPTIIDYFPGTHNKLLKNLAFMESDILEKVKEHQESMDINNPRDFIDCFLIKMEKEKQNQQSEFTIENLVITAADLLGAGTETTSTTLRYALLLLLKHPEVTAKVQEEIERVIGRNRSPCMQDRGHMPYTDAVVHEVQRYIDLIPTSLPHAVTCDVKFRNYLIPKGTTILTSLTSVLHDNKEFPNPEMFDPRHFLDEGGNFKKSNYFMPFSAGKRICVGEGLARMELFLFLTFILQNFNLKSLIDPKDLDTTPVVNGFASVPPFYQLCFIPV
Chain of Cytochrome P450 3A4 (Homo sapiens) (P08684 whole entry, looked up): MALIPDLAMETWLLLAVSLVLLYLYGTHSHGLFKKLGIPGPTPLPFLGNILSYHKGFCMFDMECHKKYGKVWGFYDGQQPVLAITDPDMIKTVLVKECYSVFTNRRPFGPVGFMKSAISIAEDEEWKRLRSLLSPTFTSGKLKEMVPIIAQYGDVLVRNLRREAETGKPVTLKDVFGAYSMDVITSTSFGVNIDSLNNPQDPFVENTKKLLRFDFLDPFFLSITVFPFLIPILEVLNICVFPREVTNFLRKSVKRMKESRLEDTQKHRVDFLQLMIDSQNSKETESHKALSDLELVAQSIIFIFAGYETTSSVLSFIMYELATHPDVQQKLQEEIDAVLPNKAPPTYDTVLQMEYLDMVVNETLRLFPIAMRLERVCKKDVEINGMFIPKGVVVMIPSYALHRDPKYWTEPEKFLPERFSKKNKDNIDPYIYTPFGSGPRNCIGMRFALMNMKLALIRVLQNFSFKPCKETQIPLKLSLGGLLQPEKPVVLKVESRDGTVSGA
Chain of Cytochrome P450 2D6 (Homo sapiens) (P10635 whole entry, looked up): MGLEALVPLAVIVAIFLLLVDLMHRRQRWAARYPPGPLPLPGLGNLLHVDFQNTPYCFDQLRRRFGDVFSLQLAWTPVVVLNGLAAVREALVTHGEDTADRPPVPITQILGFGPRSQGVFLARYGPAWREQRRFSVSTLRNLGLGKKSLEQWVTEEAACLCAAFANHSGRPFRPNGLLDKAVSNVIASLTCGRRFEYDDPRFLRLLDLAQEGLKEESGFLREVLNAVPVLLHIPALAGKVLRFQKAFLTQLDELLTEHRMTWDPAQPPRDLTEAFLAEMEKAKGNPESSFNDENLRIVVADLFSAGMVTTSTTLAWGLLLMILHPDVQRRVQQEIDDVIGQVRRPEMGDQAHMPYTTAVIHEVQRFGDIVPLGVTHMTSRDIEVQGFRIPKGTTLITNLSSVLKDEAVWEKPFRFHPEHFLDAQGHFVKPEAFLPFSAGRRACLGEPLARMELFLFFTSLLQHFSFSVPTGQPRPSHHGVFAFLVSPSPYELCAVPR
Chain of Cytochrome P450 1A2 (Homo sapiens) (P05177 whole entry, looked up): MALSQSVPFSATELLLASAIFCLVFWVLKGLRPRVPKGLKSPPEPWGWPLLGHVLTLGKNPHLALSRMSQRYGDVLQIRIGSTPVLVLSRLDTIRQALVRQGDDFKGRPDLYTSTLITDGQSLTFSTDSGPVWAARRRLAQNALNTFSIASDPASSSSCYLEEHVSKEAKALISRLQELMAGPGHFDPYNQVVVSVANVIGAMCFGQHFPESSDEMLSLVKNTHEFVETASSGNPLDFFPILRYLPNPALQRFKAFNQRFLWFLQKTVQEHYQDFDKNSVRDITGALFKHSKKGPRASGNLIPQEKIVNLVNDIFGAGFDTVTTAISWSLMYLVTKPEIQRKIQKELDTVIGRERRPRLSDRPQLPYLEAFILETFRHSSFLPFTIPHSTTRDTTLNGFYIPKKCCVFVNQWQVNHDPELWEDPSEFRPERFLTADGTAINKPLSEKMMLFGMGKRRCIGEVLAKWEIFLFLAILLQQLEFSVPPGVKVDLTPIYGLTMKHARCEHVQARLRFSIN
Chain of Cytochrome P450 2C9 (Homo sapiens) (P11712 whole entry, looked up): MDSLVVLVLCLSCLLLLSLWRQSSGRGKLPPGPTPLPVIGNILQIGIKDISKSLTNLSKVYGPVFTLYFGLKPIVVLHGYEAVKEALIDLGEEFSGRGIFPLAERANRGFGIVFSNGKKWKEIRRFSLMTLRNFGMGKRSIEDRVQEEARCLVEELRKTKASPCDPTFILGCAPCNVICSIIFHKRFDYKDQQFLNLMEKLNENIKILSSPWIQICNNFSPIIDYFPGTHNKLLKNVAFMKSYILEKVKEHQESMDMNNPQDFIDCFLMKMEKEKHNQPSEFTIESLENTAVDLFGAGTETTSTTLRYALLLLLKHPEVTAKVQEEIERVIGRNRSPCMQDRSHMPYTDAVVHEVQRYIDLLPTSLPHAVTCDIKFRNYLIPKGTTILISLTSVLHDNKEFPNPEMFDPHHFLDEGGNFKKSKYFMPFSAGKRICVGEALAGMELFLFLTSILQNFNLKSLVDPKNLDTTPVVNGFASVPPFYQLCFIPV

CCCCCCI
inactive: Potency [1] | Potency [2] | Potency [3] | Potency [4] | Potency [5] | Potency [6] | Potency [7] | Potency [8]

CNCC(=O)c1ccc(O)c(O)c1
inactive: Potency [1] | Potency [2] | Potency [3] | Potency [4] | Potency [5] | Potency [6] | Potency [7] | Potency [8] | Potency [9]

CCCSC(=O)Cl
inactive: Potency [1] | Potency [2] | Potency [3] | Potency [4] | Potency [5] | Potency [6] | Potency [7] | Potency [8]

N#CCCC#N
inactive: Potency [1] | Potency [2] | Potency [3] | Potency [4] | Potency [5] | Potency [6] | Potency [7] | Potency [8] | Potency [9]

CCN(CC)C(C)C(=O)c1ccccc1 (stereo not given)
inactive: Potency [1] | Potency [2] | Potency [3] | Potency [5] | Potency [6] | Potency [7] | Potency [8] | Potency [9]
active: Potency [4] 19.5 µM

NC(=O)O
inactive: Potency [1] | Potency [2] | Potency [3] | Potency [4] | Potency [5] | Potency [6] | Potency [7] | Potency [8]

CSc1nc(N=[N+]=[N-])nc(NC(C)C)n1
inactive: Potency [1] | Potency [2] | Potency [3] | Potency [4] | Potency [8] | Potency [9]
active: Potency [5] 71 µM | Potency [6] 79.6 µM | Potency [7] 28.3 µM

CC1=C(C(=O)O)N2C(=O)[C@@H](N)[C@H]2SC1
inactive: activity change, negative = inhibition [1] 0.693% [at 23.6 µM] | activity change, negative = inhibition [2] 0.138% [at 23.8 µM] | activity change, negative = inhibition [3] 2.02% [at 23.6 µM] | activity change, negative = inhibition [4] -15.2% [at 23.6 µM] | activity change, negative = inhibition [5] -10.3% [at 23.6 µM] | activity change, negative = inhibition [6] 5.86% [at 23.6 µM] | activity change, negative = inhibition [7] 13% [at 23.6 µM] | activity change, negative = inhibition [8] 3.94% [at 15.8 µM]

O=C(NCO)NCO
inactive: Potency [1] | Potency [2] | Potency [3] | Potency [4] | Potency [5] | Potency [6] | Potency [7] | Potency [8]

C=CCC1=C(C)[C@@H](OC(=O)[C@@H]2[C@@H](C=C(C)C)C2(C)C)CC1=O
active: Potency [4] 35.6 µM | Potency [5] 6.33 µM | Potency [6] 12.6 µM | Potency [7] 28.3 µM | Potency [8] 21.9 µM
inactive: Potency [1] | Potency [2] | Potency [3]

CCOC(=O)C(c1c(O)c2ccccc2oc1=O)c1c(O)c2ccccc2oc1=O
inactive: Potency [1] | Potency [2] | Potency [3] | Potency [4] | Potency [5] | Potency [8]
active: Potency [6] 2.75 µM | Potency [7] 27.5 µM

CNC(=O)Oc1c(C(C)(C)C)cc(C)cc1C(C)(C)C
active: Potency [5] 2.83 µM | Potency [6] 6.33 µM | Potency [9] 2.83 µM
inactive: Potency [1] | Potency [2] | Potency [3] | Potency [4] | Potency [7] | Potency [8]

Cc1nc(N)nc(N)n1
inactive: Potency [1] | Potency [2] | Potency [3] | Potency [4] | Potency [5] | Potency [6] | Potency [7] | Potency [8] | Potency [9]

COc1ncc(F)c2nc(S(=O)(=O)Nc3c(F)cccc3F)nn12
inactive: Potency [1] | Potency [2] | Potency [3] | Potency [4] | Potency [5] | Potency [7] | Potency [8] | Potency [9]
active: Potency [6] 22.6 µM

O=C1OC(=O)C2C1C1(Cl)C(Cl)=C(Cl)C2(Cl)C1(Cl)Cl (stereo not given)
inactive: Potency [1] | Potency [2] | Potency [3] | Potency [4] | Potency [5] | Potency [6] | Potency [7] | Potency [8] | Potency [9]

O=C(Nc1ccccc1)c1ccccc1I
inactive: Potency [1] | Potency [2] | Potency [3] | Potency [8]
active: Potency [4] 35.6 µM | Potency [5] 22.4 µM | Potency [6] 39.9 µM | Potency [7] 20 µM

NC(=O)c1cc([N+](=O)[O-])cc([N+](=O)[O-])c1
inactive: Potency [1] | Potency [2] | Potency [3] | Potency [4] | Potency [5] | Potency [6] | Potency [7] | Potency [8] | Potency [9]

CCOP(=S)(OCC)SCSc1ccc(Cl)cc1
active: Potency [4] 11.2 µM | Potency [5] 0.502 µM | Potency [6] 1 µM | Potency [7] 8.94 µM
inactive: Potency [1] | Potency [2] | Potency [3] | Potency [8]

Cc1ncsc1CCCl
inactive: Potency [1] | Potency [2] | Potency [3] | Potency [4] | Potency [5] | Potency [6] | Potency [7] | Potency [8] | Potency [9]

ClC(Cl)(Cl)C(Cl)(Cl)Cl
inactive: Potency [1] | Potency [2] | Potency [3] | Potency [4] | Potency [5] | Potency [6] | Potency [7] | Potency [8]

CC(=O)[C@H]1CC[C@H]2[C@@H]3CC[C@H]4C[C@H](O)CC[C@]4(C)[C@H]3C(=O)C[C@]12C
inactive: Potency [1] | Potency [2] | Potency [3]

CC(CCc1ccccc1)NC(C)C(O)c1ccc(O)cc1 (stereo not given)
active: Potency [4] 0.436 µM | Potency [5] 9.77 µM | Potency [7] 15.5 µM | Potency [8] 4.77 µM
inactive: Potency [1] | Potency [2] | Potency [3] | Potency [6]

CCN(CC)CCOC(=O)C(C)(c1ccccc1)c1ccccc1
inactive: Potency [1] | Potency [2] | Potency [3] | Potency [7]
active: Potency [4] 1.55 µM | Potency [5] 3.89 µM | Potency [6] 12.3 µM | Potency [8] 10.7 µM

NC1=NC(=O)C(c2ccccc2)O1 (stereo not given)
inactive: Potency [1] | Potency [2] | Potency [3] | Potency [4] | Potency [5] | Potency [6] | Potency [7] | Potency [8]

OCCSCSCCO
inactive: Potency [1] | Potency [2] | Potency [3] | Potency [4] | Potency [5] | Potency [6] | Potency [7] | Potency [8]
